Measurements reported in PubChem BioAssay (Tox21).
Results filed as inconclusive are left out. Where a call stands in place of a potency, no number is given. Values without a mark were called inactive. Activity calls are given as the source filed them. Unless noted, calls come from the whole dose curve; as a rule, active = well fitted curve in the direction sought with a large enough effect in the repeat runs; inconclusive = weak or mixed curves; inactive = no such curve, though single readings can be large; an effect the other way counts as inactive or inconclusive.

Legend:
[1] = qHTS assay to identify small molecule antagonists of the estrogen related receptor (ERR) signaling pathway from Tox21 library - cell viability counter screen (AID 1224834); note: nearly all actives have a fitted effect of over 30% in size; note: potency is the fitted concentration of half-maximal effect
Summary of the method: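 CellTiter-Fluor fluorescence, read after 30 min at 37 C, measures viability of ERR cells. Cells plated at 2,000/well and incubated 6 h before pin-tool compound addition, then exposed 17.5 hours at 37 C.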

[2] = biological target: Luciferin 4-monooxygenase (Photinus pyralis) (UniProt P08659); assay: qHTS assay to identify small molecule inhibitors of firefly luciferase (AID 1224835); note: nearly all actives have a fitted effect of over 25% in size; note: potency is the fitted concentration of half-maximal effect
Summary of the method: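 Quantitative HTS format; KM concentrations of both substrates. Purified P. pyralis FLuc activity quantified from luminescence images.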

[3] = qHTS assay to identify small molecule agonists of the constitutive androstane receptor (CAR) signaling pathway - cell viability counter screen (AID 1224836); note: nearly all actives have a fitted effect of over 45% in size; note: potency is the fitted concentration of half-maximal effect
Summary of the method: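 23 h treatment, 37 C, 5% CO2. Cell line: HepG2 stably expressing hCAR with a CYP2B6-2.2kb construct. Co-treatment: PK11195, 0.75 uM final. Read-out: CellTiter-Fluor fluorescence intensity.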

[4] = qHTS assay to identify small molecule antagonists of the constitutive androstane receptor (CAR) signaling pathway - cell viability counter screen (AID 1224837); note: nearly all actives have a fitted effect of over 45% in size; note: potency is the fitted concentration of half-maximal effect
Summary of the method: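 Cytotoxicity counter-screen: CellTiter-Fluor fluorescence after 23 h compound exposure (15-point qHTS) in double-stable HepG2-CYP2B6-hCAR cells, with 50 nM CITCO added.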

[5] = biological target: Nuclear receptor subfamily 1 group I member 3 (Homo sapiens) (UniProt Q14994); assay: qHTS assay to identify small molecule antagonists of the constitutive androstane receptor (CAR) signaling pathway (AID 1224838);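 note: HepG2 cells stably expressing hCAR with CYP2B6 luciferase reporter stimulated by CITCO; nearly all actives have a fitted effect of over 40% in size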; note: potency is the fitted concentration of half-maximal effect
Summary of the method: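 Antagonism measured as luciferase signal (ONE-Glo, 30 min, room temperature) in CAR-stimulated cells: HepG2-CYP2B6-hCAR double-stable line exposed 24 hr at 37 C to compound in a 15-point series plus 50 nM CITCO.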

[6] = biological target: Nuclear receptor subfamily 1 group I member 3 (Homo sapiens) (UniProt Q14994); assay: qHTS assay to identify small molecule agonists of the constitutive androstane receptor (CAR) signaling pathway (AID 1224839); note: nearly all actives have a fitted effect of over 15% in size; note: potency is the fitted concentration of half-maximal effect;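 for activation: HepG2 cells stably carrying human CAR and a CYP2B6 luciferase reporter; series mostly up to about 92 µM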
Summary of the method: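 Compounds tested at 15 concentrations on HepG2 cells stably harbouring hCAR and CYP2B6-2.2kb reporter constructs, co-treated with PK11195 (0.75 uM final), 24 h at 37 C; luminescent reporter signal quantified.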

[7] = qHTS assay to identify small molecule antagonists of the estrogen related receptor signaling pathway with the pleiotropic PPARgamma coactivator (PGC) from Tox21 10K library - cell viability counter screen (AID 1224840; active = well fitted cell-killing curve with a large enough effect in the repeat runs, not every such curve was filed as active; note: nearly all actives have a fitted effect of over 40% in size; note: potency is the fitted concentration of half-maximal effect)
Summary of the method: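 Counter-screen for cytotoxicity: after 17.5 h compound exposure at 37 C, CellTiter-Fluor reagent added to PGC/ERR cells for 30 min and fluorescence read. Cells were seeded at 2,000 per well 6 h before dosing.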

[8] = biological target: Thyrotropin receptor (Homo sapiens) (UniProt P16473); assay: qHTS assay to identify small molecule agonists of the thyroid stimulating hormone receptor (TSHR) signaling pathway (AID 1224843; calls by dose curve; note: nearly all actives have a fitted effect of over 45% in size; note: potency is the fitted concentration of half-maximal effect)
Summary of the method: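 Using 15 concentrations per compound in triplicate, cAMP production was monitored in TSHR-HEK293 cells after 30 min compound incubation at RT; HTRF reagents followed, with fluorescence intensity recorded after 1 h.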

[9] = qHTS assay to identify small molecule agonists of the estrogen related receptor signaling pathway with the pleiotropic PPARgamma coactivator (PGC) from Tox21 10K library (AID 1224842); note: nearly all actives have a fitted effect of over 15% in size
Summary of the method: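 PGC/ERR reporter cells (NTP line) were seeded 2,000 per well, rested 6 h at 37 C/5% CO2, then pin-dosed with compounds in DMSO for 18 h at 37 C; luciferase read by One-Glo luminescence after 30 min at room temperature.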

[10] = qHTS assay to identify small molecule antagonists of the estrogen related receptor signaling pathway with the pleiotropic PPARgamma coactivator (PGC) from Tox21 10K library (AID 1224841; call rule not given here; note: actives are mostly falling curves and most rising ones were filed inactive; nearly all actives have a fitted effect of over 50% in size; note: potency is the fitted concentration of half-maximal effect)
Summary of the method: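 Luminescence (One-Glo, 30 min at room temperature) after 18 h compound treatment at 37 C of PGC/ERR reporter cells plated at 2,000 cells/well and settled 6 h beforehand.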

Chain of Thyrotropin receptor (Homo sapiens) (P16473 whole entry, looked up): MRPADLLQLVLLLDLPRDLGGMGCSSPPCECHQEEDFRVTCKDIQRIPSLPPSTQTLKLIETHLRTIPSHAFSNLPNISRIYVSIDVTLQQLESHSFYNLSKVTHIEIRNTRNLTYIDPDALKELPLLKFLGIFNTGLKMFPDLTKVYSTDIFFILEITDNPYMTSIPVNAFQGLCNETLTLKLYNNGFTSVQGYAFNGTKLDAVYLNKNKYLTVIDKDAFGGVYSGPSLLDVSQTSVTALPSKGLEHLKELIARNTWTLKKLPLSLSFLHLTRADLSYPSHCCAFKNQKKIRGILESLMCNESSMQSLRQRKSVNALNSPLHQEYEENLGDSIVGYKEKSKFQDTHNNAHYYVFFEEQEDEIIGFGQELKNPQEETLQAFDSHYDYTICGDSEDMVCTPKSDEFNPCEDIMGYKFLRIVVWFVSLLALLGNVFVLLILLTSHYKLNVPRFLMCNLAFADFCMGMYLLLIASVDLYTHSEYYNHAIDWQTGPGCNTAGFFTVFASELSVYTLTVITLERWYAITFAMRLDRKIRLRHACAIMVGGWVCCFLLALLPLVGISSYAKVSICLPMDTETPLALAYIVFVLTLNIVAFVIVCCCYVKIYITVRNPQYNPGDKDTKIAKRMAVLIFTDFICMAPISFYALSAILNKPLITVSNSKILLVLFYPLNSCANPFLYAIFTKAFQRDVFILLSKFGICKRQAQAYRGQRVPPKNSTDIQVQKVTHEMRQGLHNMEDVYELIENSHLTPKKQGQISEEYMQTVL
Chain of Luciferin 4-monooxygenase (Photinus pyralis) (P08659 whole entry, looked up): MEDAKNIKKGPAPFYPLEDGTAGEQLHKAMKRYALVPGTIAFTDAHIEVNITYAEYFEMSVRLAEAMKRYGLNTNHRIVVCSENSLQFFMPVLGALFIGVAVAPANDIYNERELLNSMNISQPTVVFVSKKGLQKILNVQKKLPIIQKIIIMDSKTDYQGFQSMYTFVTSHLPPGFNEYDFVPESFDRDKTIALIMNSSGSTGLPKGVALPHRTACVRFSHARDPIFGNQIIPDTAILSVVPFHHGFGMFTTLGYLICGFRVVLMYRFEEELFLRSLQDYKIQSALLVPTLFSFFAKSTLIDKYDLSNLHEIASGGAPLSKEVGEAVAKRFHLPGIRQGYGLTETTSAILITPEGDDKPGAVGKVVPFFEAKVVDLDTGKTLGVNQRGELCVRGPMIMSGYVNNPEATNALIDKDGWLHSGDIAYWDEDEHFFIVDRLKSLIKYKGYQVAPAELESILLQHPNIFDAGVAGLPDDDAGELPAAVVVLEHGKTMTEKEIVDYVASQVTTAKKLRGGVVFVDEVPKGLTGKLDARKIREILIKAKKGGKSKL
Chain of Nuclear receptor subfamily 1 group I member 3 (Homo sapiens) (Q14994 whole entry, looked up): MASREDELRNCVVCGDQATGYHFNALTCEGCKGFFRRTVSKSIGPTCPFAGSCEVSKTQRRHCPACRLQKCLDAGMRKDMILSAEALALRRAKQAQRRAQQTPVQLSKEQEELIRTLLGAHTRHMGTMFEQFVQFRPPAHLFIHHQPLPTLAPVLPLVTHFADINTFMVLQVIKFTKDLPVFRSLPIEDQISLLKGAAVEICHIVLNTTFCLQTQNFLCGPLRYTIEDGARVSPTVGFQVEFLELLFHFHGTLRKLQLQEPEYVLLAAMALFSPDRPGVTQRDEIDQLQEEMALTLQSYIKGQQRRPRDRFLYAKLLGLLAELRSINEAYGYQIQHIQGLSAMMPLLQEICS

SMILES	Potency [1]	Potency [2]	Potency [3]	Potency [4]	Potency [5]	Potency [6]	Potency [7]	Potency [8]	Potency [9]	Potency [10]	activation [6]	activation [9]	activation [8]
Cc1ccc(O)c(C(C)(C)C)c1	inactive	inactive	inactive	inactive	inactive	inactive	inactive	inactive					
Cn1cc(C(=O)[C@@H]2CCc3nc[nH]c3C2)c2ccccc21	inactive	inactive	inactive	inactive	inactive	inactive	inactive	inactive	inactive				
CCCCN(CCCC)C(=O)N(CCCC)CCCC	inactive	inactive	inactive	inactive	inactive	30.6 µM (active)	inactive						
O=CC=C(c1ccccc1)c1ccccc1	27.5 µM (active)	inactive	inactive	inactive	inactive								
Nc1c(Cl)cc(Cl)cc1Cl	inactive	inactive	inactive	inactive	inactive	inactive	inactive	inactive					
Cc1c(C)c2c(c(C)c1O)CCC(C)(COc1ccc(CC3SC(=O)NC3=O)cc1)O2 (stereo not given)	inactive	inactive	inactive	inactive	inactive	inactive	inactive	inactive					
N#CC1(c2ccc(F)cc2)CCC(=O)CC1	inactive	inactive	inactive	inactive	inactive	inactive	inactive	inactive	inactive				
C/C(=C(/OCCOc1ccc(Cl)cc1)c1ccc(Cl)cc1Cl)n1ccnc1	inactive	inactive	inactive	inactive	inactive	inactive	inactive						
COc1cc(/C=C/C(=O)O[C@H]2CC[C@]34C[C@]35CC[C@]3(C)[C@@H]([C@H](C)CCC=C(C)C)CC[C@@]3(C)[C@@H]5CC[C@H]4C2(C)C)ccc1O	inactive	inactive	inactive	inactive	inactive	inactive	inactive		inactive				
O=c1[nH]sc2cc(Cl)ccc12	inactive	17.4 µM (active)	inactive	inactive	0.001 µM (active)	inactive	inactive		inactive	0.298 µM (active)			
CCC(C)(C)C1CCCCC1OC(C)=O (stereo not given)	inactive	inactive	inactive	inactive	inactive	inactive	inactive		inactive	inactive			
C[n+]1cc2c3c(ccc2c2ccc4cc5c(cc4c21)OCO5)OCO3	2.91 µM (active)	6.74 µM (active)	2.91 µM (active)	2.59 µM (active)	2.91 µM (active)		3.26 µM (active)			7.3 µM (active)	-21.2% [at 19 µM]	-34.9% [at 19 µM]	-8.77% [at 19 µM]
CC1=NC(C)OC1C (stereo not given)	inactive	inactive	inactive	inactive	inactive	inactive	inactive	inactive					
COC(=O)c1cc(Cl)ccc1OC	inactive	inactive	inactive	inactive	inactive	inactive	inactive	inactive					
CCCCCCCC(=O)[O-].CCCCCCCC(=O)[O-].[Zn+2]	inactive	34.7 µM (active)	inactive	inactive	inactive	inactive	inactive						
CCOc1nc2cccc(C(=O)OC(C)OC(=O)OC3CCCCC3)c2n1Cc1ccc(-c2ccccc2-c2nn[nH]n2)cc1 (stereo not given)	54.4 µM (active)	56.4 µM (active)	inactive	inactive	inactive	inactive	43.2 µM (active)	inactive	inactive	54.4 µM (active)			
C=CC(=O)OCC(CO)(COCC(COC(=O)C=C)(COC(=O)C=C)COC(=O)C=C)COC(=O)C=C	4.8 µM (active)	inactive	6.78 µM (active)	6.04 µM (active)	5.38 µM (active)	inactive	3.4 µM (active)	6.04 µM (active)					
O=C(Nc1ccc(Oc2ccc(Cl)cc2)c(Cl)c1)c1cc(I)cc(I)c1O	inactive	inactive	inactive	inactive	inactive	inactive		inactive	inactive				
CC(C)=CCOc1ccc(/C=C/C(=O)c2ccc(OCC=C(C)C)cc2OCC(=O)O)cc1	inactive	inactive	inactive	inactive	inactive	inactive	inactive		inactive	21.1 µM (active)			
Cc1c(C)c2c(c(C)c1OC(=O)CCC(=O)O)CC[C@@](C)(CCC[C@H](C)CCC[C@H](C)CCCC(C)C)O2	inactive	inactive	inactive	inactive	inactive	inactive	inactive	inactive	inactive	inactive			
